Our source for the growth values is the supplement of paper PMC9262897, “Low-cost anti-mycobacterial drug discovery using engineered E. coli” (Nature Communications, 2022).

Where a name gives a salt, the structure may show the parent alone. ± gives the standard deviation of the averaged measurements.

What all share (test): growth (OD600 after 10 h); higher = more growth (less inhibition)
In experiment [1] the test system is E. coli TESEC Alr+ wild-type control. The conditions noted are these: compound 0.1 mM; raw OD600 reference: median of DMSO wells 0.241, cell-free background 0.041. How it is done:
(§1)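 TESEC Mtb Alr E. coli, or the Alr+ wild-type control, in 384-well plates with Prestwick library compounds at 0.1 mM and 1% DMSO, across arabinose induction levels of 1E3 to 1E7 nM. Growth is read as OD600 after 10 h at 37 °C in triplicate biological replicates.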

Experiment [2] relates to E. coli TESEC Mtb Alr. The conditions noted are these: compound 0.1 mM. How it is done: as §1
Another experiment deals with E. coli TESEC Mtb Asd. The conditions noted are these: compound 0.1 mM. How it is done: (§2)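 TESEC E. coli strains in which the native enzyme is deleted and replaced by arabinose-inducible Mtb Asd, DapB, CysH or TrpD, each grown in its selective medium. Strains were screened against the Prestwick library at 0.1 mM and 1% DMSO in 384-well format at low and high arabinose induction. Growth is read as OD600 after 10 h in triplicate.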

A further experiment has as its system E. coli TESEC Mtb DapB. The conditions noted are these: compound 0.1 mM. How it is done:
as §2

Experiment [3] deals with E. coli TESEC Alr+ wild-type control. The conditions noted are these: compound 0.1 mM; raw OD600 reference: median of DMSO wells 0.49, cell-free background 0.052. On the procedure:
(§3)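 TESEC Mtb Alr E. coli (ΔaraC ΔtolC ΔentC Δalr ΔdadX, arabinose-inducible Mtb Alr) or the Alr+ wild-type control strain, grown in defined M9-fructose medium without D-alanine in 96-well plates with Prestwick library compounds at 0.1 mM and 1% DMSO. Low Alr induction is 0.1 µM arabinose and high induction is 10 mM arabinose.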

Experiment [4] has as its system E. coli TESEC Mtb Alr. The conditions noted are these: compound 0.1 mM. On the procedure:
as §3
This is another data set of the same source.

Where [5] appears, read: arabinose 1000 nM, raw OD600 reference: median of DMSO wells 0.294, cell-free background 0.041.
Setting [6] is: arabinose 10000 nM, raw OD600 reference: median of DMSO wells 0.264, cell-free background 0.041.
[7] abbreviates: arabinose 100000 nM, raw OD600 reference: median of DMSO wells 0.201, cell-free background 0.041.
Setting [8] is: arabinose 1000000 nM, raw OD600 reference: median of DMSO wells 0.193, cell-free background 0.041.
Setting [9] is: arabinose 10000000 nM, raw OD600 reference: median of DMSO wells 0.146, cell-free background 0.041.
Setting [10] is: arabinose induction (level): High, raw OD600 reference: median of DMSO wells 0.331, cell-free background 0.041.
The mark [11] stands for this setting: arabinose induction (level): Low, raw OD600 reference: median of DMSO wells 0.417, cell-free background 0.041.
Setting [12] is: arabinose induction (level): High, raw OD600 reference: median of DMSO wells […], cell-free background 0.041.
Setting [13] is: arabinose induction (level): Low, raw OD600 reference: median of DMSO wells 0.227, cell-free background 0.041.
Where [14] appears, read: arabinose 100 nM, raw OD600 reference: median of DMSO wells 0.413, cell-free background 0.052.
The mark [15] stands for this setting: arabinose 10000000 nM, raw OD600 reference: median of DMSO wells […], cell-free background 0.052.

As for `CCCCNc1ccc(C(=O)OCCN(C)C)cc1`, the growth in experiment [1] was determined as 0.208 ± 0.0034; in the experiment on E. coli TESEC Mtb Alr [2] (setting [5]), 0.273 ± 0.006; in the experiment on E. coli TESEC Mtb Alr [2] (setting [6]), 0.255 ± 0.003; in the experiment on E. coli TESEC Mtb Alr [2] (setting [7]), 0.186 ± 0.0077; with E. coli TESEC Mtb Alr [2] (setting [8]), 0.166 ± 0.0023; in the experiment on E. coli TESEC Mtb Alr [2] (setting [9]) it was 0.146 ± 0.0066. The growth was determined as 0.266 ± 0.033 with E. coli TESEC Mtb Asd (setting [10]); 0.354 ± 0.021 in the experiment with E. coli TESEC Mtb Asd (setting [11]); 0.174 ± 0.019 in the experiment with E. coli TESEC Mtb DapB (setting [12]); 0.186 ± 0.0082 with E. coli TESEC Mtb DapB (setting [13]); 0.468 ± 0.0089 in experiment [3]; 0.396 ± 0.019 in the experiment with E. coli TESEC Mtb Alr [4] (setting [14]). Besides, the growth in the experiment on E. coli TESEC Mtb Alr [4] (setting [15]) was found to be 0.346 ± 0.018.
With `COc1ccc([C@@H]2Sc3ccccc3N(CCN(C)C)C(=O)[C@@H]2OC(C)=O)cc1` [Diltiazem hydrochloride], the growth in experiment [1] is 0.184 ± 0.0078; with E. coli TESEC Mtb Alr [2] (setting [5]), 0.239 ± 0.01; with E. coli TESEC Mtb Alr [2] (setting [6]), 0.274 ± 0.014; in the experiment with E. coli TESEC Mtb Alr [2] (setting [7]), 0.175 ± 0.0049; with E. coli TESEC Mtb Alr [2] (setting [8]) it was 0.139 ± 0.0028; in the experiment on E. coli TESEC Mtb Alr [2] (setting [9]), 0.139 ± 0.0037. Besides, the growth in the experiment on E. coli TESEC Mtb Asd (setting [10]) is 0.248 ± 0.063; with E. coli TESEC Mtb Asd (setting [11]), 0.434 ± 0.098; in the experiment on E. coli TESEC Mtb DapB (setting [12]), 0.184 ± 0.035; in the experiment on E. coli TESEC Mtb DapB (setting [13]), 0.211 ± 0.056; in experiment [3], 0.476 ± 0.011; in the experiment on E. coli TESEC Mtb Alr [4] (setting [14]), 0.413 ± 0.0022. The molecule further gave a growth in the experiment on E. coli TESEC Mtb Alr [4] (setting [15]) of 0.3 ± 0.013.
With `CC1CCc2c(N3CCC(O)CC3)c(F)cc3c(=O)c(C(=O)O)cn1c23` (configuration not stated) [Nadifloxacin], the growth was determined as 0.04253 ± 5.8e-05 in experiment [1]; 0.04043 ± 0.00023 in the experiment with E. coli TESEC Mtb Alr [2] (setting [5]); 0.0418 ± 0.0029 with E. coli TESEC Mtb Alr [2] (setting [6]); 0.0437 ± 0.005 in the experiment with E. coli TESEC Mtb Alr [2] (setting [7]); 0.03983 ± 0.00031 with E. coli TESEC Mtb Alr [2] (setting [8]); 0.04117 ± 0.00023 in the experiment on E. coli TESEC Mtb Alr [2] (setting [9]). In addition, the growth came out at 0.0522 ± 0.007 in the experiment with E. coli TESEC Mtb Asd (setting [10]); 0.0485 ± 0.0008 in the experiment with E. coli TESEC Mtb Asd (setting [11]); 0.0495 ± 0.00066 in the experiment on E. coli TESEC Mtb DapB (setting [12]); 0.0498 ± 0.0021 in the experiment with E. coli TESEC Mtb DapB (setting [13]); 0.0538 ± 0.0013 in experiment [3]; 0.0535 ± 0.00072 in the experiment on E. coli TESEC Mtb Alr [4] (setting [14]). In the experiment with E. coli TESEC Mtb Alr [4] (setting [15]), this molecule returned a growth of 0.05197 ± 5.8e-05.
Regarding `CCCCCCCN(CC)CCCC(O)c1ccc(NS(C)(=O)=O)cc1` (configuration not stated) [Ibutilide fumarate], the growth in experiment [1] was 0.219 ± 0.041; with E. coli TESEC Mtb Alr [2] (setting [5]), 0.298 ± 0.013; with E. coli TESEC Mtb Alr [2] (setting [6]), 0.268 ± 0.01; in the experiment with E. coli TESEC Mtb Alr [2] (setting [7]) it was 0.183 ± 0.02; with E. coli TESEC Mtb Alr [2] (setting [8]) it was 0.158 ± 0.0044; in the experiment on E. coli TESEC Mtb Alr [2] (setting [9]), 0.137 ± 0.001. Further, the growth is 0.271 ± 0.022 in the experiment on E. coli TESEC Mtb Asd (setting [10]); 0.44 ± 0.022 in the experiment on E. coli TESEC Mtb Asd (setting [11]); 0.197 ± 0.027 with E. coli TESEC Mtb DapB (setting [12]); 0.243 ± 0.019 in the experiment with E. coli TESEC Mtb DapB (setting [13]); 0.55 ± 0.095 in experiment [3]; 0.408 ± 0.0059 with E. coli TESEC Mtb Alr [4] (setting [14]). Moreover, the growth in the experiment with E. coli TESEC Mtb Alr [4] (setting [15]) was 0.313 ± 0.016.
